Source: PubChem BioAssay
RE007 growth inh: less growth of the S. pombe RE007 Vpr strain. Potency, µM (titrated, usually from 92.2 µM), hits mostly inhibitors. 360,000 compounds, 0.21% hits. S. pombe RE007 Vpr strain, BacTiter-Glo ATP luminescence, 24 h; active = well fitted falling curve with a large enough effect; inconclusive = small, poorly fitted or top-dose-only effect; inactive = no such curve, though single readings can be large or run the other way; also: nearly all actives have a fitted effect of over 50% in size
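Fission yeast strain RE007, carrying one chromosomally integrated HIV-1 vpr copy, was seeded at OD 0.01 in PMG+AL medium with 23 nL pinned compound. After 24 h at 30 °C and 99% humidity, viability was read by BacTiter-Glo luminescence.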
Giardia FBPA inh: Giardia lamblia aldolase inhibition. A8B2U2. purified Giardia FBPA. Potency, µM (series often up to 59.6 µM), most hits filed as inhibitors. 290,000 compounds, 0.71% hits. AID 2451; also: nearly all actives have a fitted effect of over 55% in size
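Giardia FBPA (40 nM reagent) was preincubated 10 min at RT with compound (up to 57.5 uM final), then substrate plus GAPDH/TPI/NAD/arsenate coupling system with diaphorase/resazurin was added; resorufin fluorescence (525/598 nm) was read after 20 min.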
Tb PYK inh: inhibitors of Trypanosoma brucei pyruvate kinase. Potency, µM (series often up to 76.8 µM), usual class: inhibitors. TbPYK enzyme, Kinase-Glo Plus ATP luminescence, 45 min. Q57TT1. 410,000 compounds, 0.12% hits; also: nearly all actives have a fitted effect of over 50% in size
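Quantitative HTS: titrated library compounds versus trypanosomal pyruvate kinase in TEA buffer (pH 7.2) containing KCl, MgCl2, BSA and Tween-20. Reactions were initiated with ADP, 130 uM final. Kinase-Glo Plus luminescence was read after 45 min at RT.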
NS1 inh: influenza NS1 inhibition. Potency, µM (doses to about 46.1 µM). 270,000 compounds, 0.4% hits; calls by dose curve; also: actives are rising curves; nearly all actives have a fitted effect of over 50% in size
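S. cerevisiae expressing influenza A NS1, grown in glucose, washed, then diluted 1:100 into pH 6.0 -URA galactose medium with 23 nl compound. Growth recovery read as OD600; NS1-free strain serves as control.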
Sm TGR block: blocks Schistosoma mansoni thioredoxin glutathione reductase | Q962Y6 | purified TGR, DTNB reduction, TNB absorbance 405 nm | Potency, µM (top dose mostly 114 µM), hits mostly inhibitors | 360,000 compounds, 3% hits | AID 485364; also: nearly all actives have a fitted effect of over 60% in size
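Kinetic colorimetric format: TGR-catalysed, NADPH-driven DTNB reduction monitored via TNB absorbance. Enzyme dispensed at 20 nM; compound exposure 15 min at room temperature before reaction start.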
LmPK inhibitor: LmPK (Leishmania mexicana) enzyme inhibition; 290,000 compounds, 0.37% hits; purified LmPK, Kinase-Glo ATP luminescence, 1 h; Q27686; Potency, µM (doses to about 57.5 µM), hits mostly inhibitors
Target sequence (Q27686 whole entry, looked up): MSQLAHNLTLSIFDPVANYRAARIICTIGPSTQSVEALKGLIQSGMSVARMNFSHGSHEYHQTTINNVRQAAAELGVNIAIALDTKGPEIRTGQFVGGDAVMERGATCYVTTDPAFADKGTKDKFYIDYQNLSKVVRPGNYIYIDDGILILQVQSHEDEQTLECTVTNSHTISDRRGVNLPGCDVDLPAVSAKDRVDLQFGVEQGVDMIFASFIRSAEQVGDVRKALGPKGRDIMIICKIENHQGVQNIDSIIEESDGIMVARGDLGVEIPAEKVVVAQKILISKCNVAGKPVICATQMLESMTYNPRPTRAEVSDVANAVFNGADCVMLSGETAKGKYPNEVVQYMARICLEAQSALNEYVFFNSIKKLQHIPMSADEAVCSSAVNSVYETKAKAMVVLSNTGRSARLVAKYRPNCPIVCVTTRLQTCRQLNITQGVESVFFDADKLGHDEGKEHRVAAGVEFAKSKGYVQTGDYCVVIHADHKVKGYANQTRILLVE
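Pyruvate kinase activity monitored as ATP production (luciferase luminescence). Conditions: 0.1 nM enzyme, 0.5 mM PEP, 0.1 mM ADP, 1 h, RT; normalized against uninhibited and no-enzyme wells.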
A number is an active result; n = inactive; u = inconclusive; x = no result shown; [ ] = dose if it differs, or a comment. This is a sample that favours compounds with a hit; in the whole collection about 3.5% have one here. Unless noted, calls follow the shape of the dose curve; as a rule, active = well fitted curve in the direction sought with a large enough effect; inconclusive = small, poorly fitted or top-dose-only effect, or another doubt; inactive = no such curve, though single readings can be large; an effect the other way counts as inactive or inconclusive.

SMILES | RE007 growth inh | Giardia FBPA inh | Tb PYK inh | NS1 inh | Sm TGR block | LmPK inhibitor
COc1ccc(OCC(=O)Nc2ccccc2C(=O)OCc2cc(=O)n3nc(C)sc3n2)cc1 | x | x | n | x | n | x
Cc1ccc(C)c(NC(=O)CSc2c3c(nc4ccc(Cl)cc24)CCCC3)c1 | x | x | n | x | n | x
COc1ccc(OCc2cc(-c3ccc(Cl)cc3)no2)cc1 | n | n | n | x | n | n
CC(=O)N1CCN(C2c3cccc4cccc(c34)C2NS(=O)(=O)c2ccccc2)CC1 (stereo not given) | n | n | n | n | n | n
CCC(C)COC(c1ccccc1)(c1ccccc1)C(Oc1nc(C)cc(C)n1)C(=O)O (stereo not given) | n | n | n | u | n | n
CC(=O)/C(N=Nc1ccc(C(=O)O)cc1[N+](=O)[O-])=C(\C)O | n | n | n | n | n | 25.1µM
Cc1nc(SCC(=O)Nc2ccccc2Cl)cc(-c2ccccc2)n1 | x | x | n | x | n | x
CC(C)(C)NS(=O)(=O)c1ccc(CCC(=O)NCc2ccc3c(c2)OCO3)cc1 | n | n | n | n | 32µM | n
CCCCNC(=O)CCn1c(=O)c2cccn2c2cccnc21 | x | x | n | x | n | x
COc1ccc(OC)c(NC(=O)Cn2c(CCC(=O)O)ccc2-c2cccs2)c1 | n | n | n | n | u | n
CCOC(=O)C(=CNNc1c(C)csc1C(=O)OC)C(=O)OCC | n | n | n | n | 56µM | n
COc1ccc(/C=N\NC(=O)c2ccc(F)cc2)cc1COc1ccccc1C(N)=O | n | x | n | n | 28.2µM | n
O=C(/C=C/c1ccco1)Nc1cccc(S(=O)(=O)N2CCOCC2)c1 | n | n | n | n | n | n
COc1ccc(-n2c(N)c(C(=O)NCc3ccco3)c3nc4ccccc4nc32)cc1 | n | n | n | n | 45µM | n
COC(=O)CSc1[nH]c2cc(C)ccc2c1[N+](=O)[O-] | n | n | n | n | n | n
CCOC(=O)N1CCN(C(=O)C2CCN(Cc3ccc(O)c(OCC)c3)CC2)CC1 | n | u | n | n | 31.6µM | n
COC1CCN(Cc2c(C(=O)N3CCc4ccccc4C3)nc3ccc(Cl)cn23)CC1 | n | x | n | n | n | n
O=C(Nc1nc2c(s1)COc1ccccc1-2)c1cccs1 | n | n | u | n | n | n
COc1cccc(C(=O)Nc2cccc(OC(C)=O)c2)c1 | n | n | n | n | n | 25µM
S=c1[nH]nc(-c2cc(-c3ccco3)[nH]n2)n1-c1ccccc1 | n | n | u | n | n | 13µM
CCOC(=O)/C=c1\s/c(=C\c2ccc(-c3ccccc3)cc2)c(=O)n1CC(=O)NCc1ccc2c(c1)OCO2 | x | n | n | 11.2µM | n | n
CCOc1ccc(-c2nnc(SCC(=O)NCc3ccccc3)o2)cc1 | x | x | n | x | n | x
CCOc1cccc2sc(NC(=O)CS(=O)(=O)c3ccc(C)cc3)nc12 | x | x | n[15.4 µM] | x | n | x
CCOC(=O)C1=C(N)OC(CCl)=C(C#N)C1c1ccsc1 (stereo not given) | n | n | n | n | 13µM | n
COCCn1nnnc1C(c1cc2cccc(C)c2[nH]c1=O)N1CCN(c2ccccc2F)CC1 (stereo not given) | n | n | n | n | 14µM | n
SMILES | RE007 growth inh | Giardia FBPA inh | Tb PYK inh | NS1 inh | Sm TGR block | LmPK inhibitor
O=C(NCc1ccco1)c1cccs1 | n | n | n | n | 35.5µM | n
O=C(/C=C/c1ccc(Br)o1)OCc1nc2ccsc2c(=O)[nH]1 | n | x | n | x | 45µM | x
O=C(O)c1ccc(N2C(=O)/C(=C/c3ccc(-c4ccc([N+](=O)[O-])cc4)o3)C=C2c2ccccc2)cc1 | n | n | n | x | 45µM | u
COc1ccc(-c2n[nH]c(C)c2-c2ccc(Cl)cc2)c(O)c1 | u | n | n | n | n | n
Cc1ccc(-c2csc(NC(=S)NC(=O)c3ccco3)n2)cc1 | n | n | n | n | n | n
COc1ccc2nc(Cl)c(C3CC(c4ccco4)=NN3C(=O)CCCC(=O)O)cc2c1 (stereo not given) | n | n | n | n | 8.9µM | n
C/C=C/c1ccc2oc(-c3ccc(O)cc3)c(C)c2c1 | x | n | x | x | x | x
Cc1ccc(CN2CCC(CNC(=O)Nc3c(C)cccc3C)C2)cc1 (stereo not given) | x | x | n | x | n | x
COc1cccc(CN2CCNC(=O)C2CC(=O)N(C)CCC2CCOCC2)c1OC (stereo not given) | n | x | n | n | 25µM | n
CC(C)=CCC/C(C)=C/CO/N=C1/C[C@@H](O)[C@@H](O)[C@@H]2[C@H]3C(=O)N(c4ccc(F)cc4F)C(=O)[C@@H]3CC[C@H]12 | x | n[12.9 µM] | x | x | x | x
CN1CCN(C(=O)c2cc(COc3c(F)cccc3F)on2)CC1c1ccccc1 (stereo not given) | n | n | n | n | 3.98µM | n
O=C(Nc1ccc(C(=O)N2CCCCC2)cc1)c1ccccc1 | n | x | u | x | x | x
COc1ccc(Cl)cc1NC(=S)Nc1cccnc1 | n | n | n | n | 13µM | n
CCCn1c(O)c(CN2CCCCC2)c(C)c(C#N)c1=O | n | u | n | n | n | n
CCc1ccc(N2C(=O)CS(=O)(=O)C23C(=O)N(Cc2ccccc2)c2ccccc23)cc1 (stereo not given) | x | x | n | x | n | x
CCc1ccccc1NC(=O)Cn1nc(C)c2nn(-c3ccc(Cl)cc3)c(C)c2c1=O | x | x | n | x | n | x
Cc1ccc(C2=NCCn3nc4cc([N+](=O)[O-])ccc4c32)cc1 | n | x | n | x | 40µM | x
CCOc1ccc(C(C)=O)cc1N1C(=O)C2C(C1=O)C1C=CC2C12CC2 (stereo not given) | n | n | n | n | u | n
COc1ccc(CNCC(O)COc2ccc3[nH]c(=O)ccc3c2)cc1OC (stereo not given) | x | x | n | x | x | x
Cc1sc2c(c1C)c(=O)n(CCc1ccccc1)c(=O)n2Cc1ccc(F)cc1 | x | x | n | x | n | x
Clc1nssc1=Nc1ccccc1 | u | u | u | x | u | n
CC1CCCCN1C(=O)Cn1c(=O)n(-c2ccc(Cl)cc2)c(=O)c2c3c(sc21)CCC3 (stereo not given) | x | x | n | x | n | x
COc1cc(OC)cc(C(=O)NC(=S)Nc2ccc(Cl)c(C(=O)O)c2)c1 | n | n | n | n | 22µM | n
COc1ccc2c(CNCc3ccc(Cl)cc3)c(C(=O)O)n(Cc3ccccc3C)c2c1 | x | x | n | x | n | x
N#Cc1c2c(c(=S)n(-c3ccccc3)c1N)CCCC2 | n | u | n | n | 40µM | n
